Test results published in ChEMBL document CHEMBL3988442, “University of Dundee, Small-Polar-MMV Screening Library” (2021).
In all, about 48,000 compounds went through this assay and about 13,000 (27%) showed an effect of 50% or more. The list shows a part of the results.

What follows are compounds tested on Wolbachia pipientis (assay: Anti-Wolbachia Cell-Based Screen). Settings: 5 µM.
Format: functional
Parameters: scale not given: in the data most compounds retested in dose-response had high values

Structure (SMILES)	Percent Effect
Cc1cnc(N2CCC3(CCN(CC4CCCC4)C3=O)CC2)nc1.O=C(O)C(F)(F)F	94.42%
Cc1ccc(C2(CN3CCN(Cc4cn(C)nc4C)CC3)CC2)cc1.Cl	115.4%
N#Cc1ccc(CNC(=O)NC2CCN(c3ncccn3)CC2)cc1	5.422%
CC(C)(C)n1cc(CNC2CCN(C(=O)c3ccoc3)CC2)cn1.Cl	4.064%
c1cc(-c2c[nH]c([C@@H]3COCCN3CC3CC3)n2)ccn1	-6.01%
NC(=O)COc1ccc(C(=O)NCCc2ccco2)cc1	-0.9721%
CCN(CC)c1ncnc2c(C)nn(CC)c12	92.35%
COc1ccnc(N2CCc3ccc(OC(F)F)cc3C2)n1	18.95%
CC(C)(C)c1ncc(C(=O)NC(C(N)=O)c2ccccc2)s1 (configuration not stated)	80.78%
COC(CNC(=O)CNC(=O)c1ccccc1)c1cccc(Cl)c1 (configuration not stated)	-36.87%
COc1ccc(C(C)NC(=O)Nc2nnc(C)s2)c(OC)c1 (configuration not stated)	5.487%
O=S(=O)(CCc1ccccc1)Nc1cc(Cl)ccn1	-16.02%
O=C(Cc1ccc(F)cc1)NCc1ccc(C(=O)O)o1	-2.994%
COCc1nc(CNC(=O)C(C)n2ccnc2C(C)C)no1 (configuration not stated)	-16.22%
CC(C)[C@H](CO)Nc1nccc(-c2c[nH]nc2-c2ccncc2)n1	88.77%
Cl.NC(=O)CCc1cccc(C2CCNCC2)n1	115.3%
Cc1ccccc1CC1(CO)CCCN(c2ncccc2C#N)C1 (configuration not stated)	0.9317%
Cc1nnc(CN2CCCC2c2ccc3c(c2)OCCCO3)n1C (configuration not stated)	-16.28%
Cc1cc(CN(C)C(=O)c2ccc(C(F)(F)F)nc2)no1	4.429%
Cc1[nH]nc(CCC(=O)NCC2COc3ccccc3C2)c1C (configuration not stated)	-76.22%
Cn1ccc(CS(=O)(=O)Cc2cccc(F)c2)cc1=O	13.57%
Cc1nc(C)n(CC2CN(Cc3nc4ccccc4s3)CCO2)n1 (configuration not stated)	214.4%

Structure (SMILES)	Percent Effect
CO[C@H]1CN(C)S(=O)(=O)[C@@]12CCN(Cc1ccccc1)C2	109.7%
CCCn1cnnc1CNC1CCSC1 (configuration not stated)	5.781%
COc1cc(C(=O)N(C)Cc2cc(C(=O)O)c(C)o2)cc(OC)c1OC	-0.7675%
Cc1cccc(C(C(=O)N2CC(c3ccccn3)C2)N(C)C)c1 (configuration not stated)	-0.3127%
CN(C)CCN(C)C(=O)Nc1cc(F)cc(N2CCCC2)c1	23.94%
COc1cc(CNC2CCCN(c3cccnn3)C2)cc2c1OCO2 (configuration not stated)	-1.044%
CN(c1cccc2ccccc12)S(=O)(=O)c1cc(C(=O)O)cs1	-12.64%
CCc1cnc(CCNS(C)(=O)=O)s1	96.32%
CC(C)COC(=O)N1CC(=O)N(CCCc2ccccc2)CC(O)C1 (configuration not stated)	111%
CN(C)c1nc(N)nc(CN2CCC(c3ccccc3)CC2)n1	-7.992%
COCc1cncc2c1CCN(C(=O)c1ccoc1C)C2	-16.93%
Cc1cn2nc(N3CCCC3C(=O)N3CCN(C)CC3)sc2n1 (configuration not stated)	-72.4%
CCn1c(C)nnc1SCCNc1nc(C)nc2c1cnn2C	-4.457%
COc1ccc(CNCCc2cccc(C(N)=O)c2)cc1C	-2.965%
CN1CCC(NC(=O)Nc2ccc(F)c(Br)c2)C1=O (configuration not stated)	-1.465%
CCN1CC2(CCC1=O)CCN(Cc1cc(F)ccc1Cl)CC2	-6.305%
CC(=O)N1CCC(c2nc3ccc(-c4ccnn4C)cn3n2)CC1.O=C(O)C(F)(F)F	79.91%
O=C(O)C(F)(F)F.O=C(c1n[nH]c2c1CCN(Cc1nccs1)C2)N1CCCC1	1.297%
Cc1cn2c(n1)CCC(NS(=O)(=O)c1cc(C)sc1C)C2 (configuration not stated)	-1.827%
CC(C)C(C#N)N1CCN(C(=O)c2cc(-c3ccccn3)no2)CC1 (configuration not stated)	-9.203%
COc1ccc(NC(=O)CSc2ccc3nncn3n2)c(OC)c1	116.1%
CN1CCCC(c2cccc(CCC(N)=O)n2)C1 (configuration not stated)	113.5%

Structure (SMILES)	Percent Effect
COc1cc(C(=O)NS(=O)(=O)c2cccc(C#N)c2)cc(Cl)c1OC	0.151%
CCCc1nnc2sc(C3CCN(CCOC)CC3)nn12	91.66%
CCc1nc(C)sc1CN1CC[C@@](O)(C2CC2)[C@H](C)C1	90.8%
CC(C)Cn1cnc(S(=O)(=O)Nc2cccnc2-n2cccn2)c1	-21.79%
CCN(CC)CCCNCC1CCOC(C)(C)C1 (configuration not stated)	90.59%
COc1cccc(CC(=O)N2CCc3ncnc(C)c3CC2)c1	-6.07%
Cc1nn(C)c(C)c1C1CCCN1CCOc1ccccc1C#N (configuration not stated)	-7.684%
Cc1ccc(N2CCN(C(=O)COc3nccc(C)n3)CC2)nn1	-17.48%
Cc1nc(CN2CCCC(CCc3ccc(F)cc3F)C2)c[nH]1 (configuration not stated)	10.82%
CCc1n[nH]c(SCC(=O)N2C[C@@H]3CC[C@H](C2)N(CC=C(C)C)C3)n1	12.53%
COCCN(CCC#N)S(=O)(=O)c1cc(F)cc(F)c1	-7.872%
Cc1cc(N(C)Cc2cc(C(C)(C)C)n[nH]2)nc(-c2cccnc2)n1	-3.665%
COc1c(CNCc2ccc(C(=O)NC3CC3)cc2)c(C)nn1C.Cl	-2.896%
Cc1nc2n(n1)CC(NCC(=O)NCCC1=CCCCC1)CC2 (configuration not stated)	18.92%
NC(=O)C1Cn2ccnc2C2(CCN(C(=O)NC3CCCC3)CC2)O1.O=C(O)C(F)(F)F (configuration not stated)	99.21%
Cc1cc(N(C)Cc2ncc(-c3ccccc3C(=O)O)s2)ncn1	81.06%
Cc1ccc(NCCCNC(=O)C2CCCN(Cc3ccco3)C2)nc1 (configuration not stated)	-3.633%
Cc1ccc2cccc(S(=O)(=O)N(C)CC3CCN(C)C3)c2n1 (configuration not stated)	116.7%
CC1CCN(C(=O)c2ccnc(-n3cncn3)c2)c2ccccc21 (configuration not stated)	8.063%
CN(Cc1cnccn1)C(=O)c1ccnc(OC2CCC2)c1	-12.54%
CN(C)Cc1noc2c1CN(Cc1ccc[nH]1)CC2	98.7%
COc1ccc(C2=C(C)C(N3CCc4ccccc4C3)=NS2(=O)=O)cc1	-1.571%

Structure (SMILES)	Percent Effect
Cc1cc(C(=O)N2CCCC(n3ccnc3)C2)c(C)n1C1CC1 (configuration not stated)	137.5%
CCCc1nc(CNCC2CCCN2c2cccnn2)no1 (configuration not stated)	124.8%
Cn1ncc2c1C(COCC1CC1)CN(C(=O)c1ccoc1)C2 (configuration not stated)	107.9%
O=C(O)C(F)(F)F.O=C([C@H]1CC[C@@H]2[C@@H](CCN2Cc2nccs2)O1)N1CCCCO1	-6.039%
O=C(O)C(F)(F)F.O=C(c1cnoc1)N1CCC[C@]2(C[C@@H](OCc3ccccn3)CO2)C1	20.74%
CCC1CN(CC(=O)NC(C)C)CCO1 (configuration not stated)	-17.56%
Cc1ccc(C(=O)NCCNC(=O)c2cncnc2C)cc1F	-5.207%
CN(CC(=O)N1CCCC1c1noc(C2CC2)n1)S(C)(=O)=O (configuration not stated)	-4.579%
NC(=O)C1=NC2=NS(=O)(=O)c3ccccc3N2N1Cc1ccc(Br)cc1	9.157%
Nc1nc2c(c(NC(=O)Nc3ccccc3)n1)CCCC2	-9.493%
Cc1cc(CNC(=O)N2CCc3ccccc32)on1	8.57%
CCc1ccsc1CNC(=O)CNC(=O)C(C)(C)C	-1.133%
Cl.O=C1NCCCCC1NCc1csc(-c2ccc(F)cc2)n1 (configuration not stated)	-5.681%
COc1ccc(CNC(=O)Nc2cccnc2N2CCCC2)cc1O	5.848%
COc1cc(S(=O)(=O)N2CCc3ccc(F)cc32)cc(C(=O)O)c1OC	-3.468%
CN(Cc1ccco1)C(=O)CN1CCCC1Cn1cccn1 (configuration not stated)	-1.962%
COC(=O)N1CC(C)=C(C)CN1C(=O)Nc1cccc(Cl)c1	127.6%
Cc1cnc(CNC2CCc3nc(C(C)C)nn3C2)cn1 (configuration not stated)	130.4%
CN(C)CCNC(=O)Nc1cccc(C[S+]([O-])Cc2ccccc2)c1 (configuration not stated)	-3.662%
O=C(c1ccccn1)N1C[C@@H]2CC[C@H](C1)N(C(=O)CCC1CCCC1)C2	-23.02%
Cl.Cl.Fc1cccc(-c2c[nH]c(C3CCCN3)n2)c1 (configuration not stated)	-26.74%
CC(=O)N1CCCN(C(=O)CCc2c(C)noc2C)CC1	-13.07%

Structure (SMILES)	Percent Effect
CS(=O)(=O)CCC(=O)N1C[C@@H]2CC[C@H](C1)N(Cc1ccccn1)C2=O	13.71%
Cc1cnc2c(c1NCc1ccncc1)c(=O)n(C)c(=O)n2C	-24.16%
CN(Cc1ccsc1)C(=O)CN1CCc2c(ncn2C)C1	-3.155%
O=C(NCCNc1ncccn1)N1CCCC(C(F)(F)F)C1 (configuration not stated)	-15.03%
C=C(C)CN(CC)C(=O)CN1CCCC1C(=O)N(C)C (configuration not stated)	1.656%
O=S1(=O)c2cccnc2OC(COc2ccccc2)CN1CC1CC1 (configuration not stated)	113.6%
COCCc1noc(CN2CCCC(Cn3nc(C)nc3C)C2)n1 (configuration not stated)	0.4033%
NS(=O)(=O)N1CCc2ccc(NC(=O)CC(F)(F)F)cc21	-10.92%
CC(C)CC(NC(=O)C1=CCCC1)C(=O)N1CCC(CO)CC1 (configuration not stated)	0.4021%
COc1ccc(OC)c(CCC(=O)Nc2cc(C)n[nH]2)c1	-33.89%
Cc1ccc2c(c1)C(NCc1nnc3n1CCCCC3)CCCO2 (configuration not stated)	-29.11%
CC(C)NC(=O)c1nc2c(s1)CCCN2c1ccccc1	7.229%
Cc1cc(C)c2[nH]c(=O)c(CN3CCC(O)(CN(C)C)C3)cc2c1 (configuration not stated)	-2.791%
CCS(=O)(=O)c1ccc2oc([C@H]3CCN(Cc4cccnc4)C3)nc2c1	-5.049%
O=C(NCc1cn2cccnc2n1)C1CC(=O)N(Cc2cccnc2)C1 (configuration not stated)	-8.48%
FC(F)(F)CCc1ccnc(N2CCN(CCc3ccncc3)CC2)n1	-22.6%
Cc1ccc(C)c(-n2nnnc2SCN2CCCCC2=O)c1	-6.055%
CC(C)C(=O)N(C)Cc1nnc2n1CCCCC2	6.475%
CC(C)(C)CNC[C@H]1Cn2ccnc2CO1	-18.46%
